# PubChem BioAssay AID1445 (SRMLSC, 2008)
# Screen size: about 220,000 compounds; about 910 (0.41%) were called active. For the sample, actives were picked, then their nearest neighbours and some compounds at random. Measured potencies and affinities stand elsewhere. Unmarked numbers belong to inactive results.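 How the source made its calls: active means primary inhibition above the hit cutoff, then over 50% inhibition at one or more dose response concentrations (cut at about 23% in these data, passing the limit was not always enough); inconclusive means conflicting primary data, or primary hits not chosen for dose response; inactive means low primary inhibition, or under 50% at every dose.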
# Biological target: Aminopeptidase N (Plasmodium falciparum (isolate 3D7)) (UniProt O96935)
# Sequence (O96935 whole entry, looked up): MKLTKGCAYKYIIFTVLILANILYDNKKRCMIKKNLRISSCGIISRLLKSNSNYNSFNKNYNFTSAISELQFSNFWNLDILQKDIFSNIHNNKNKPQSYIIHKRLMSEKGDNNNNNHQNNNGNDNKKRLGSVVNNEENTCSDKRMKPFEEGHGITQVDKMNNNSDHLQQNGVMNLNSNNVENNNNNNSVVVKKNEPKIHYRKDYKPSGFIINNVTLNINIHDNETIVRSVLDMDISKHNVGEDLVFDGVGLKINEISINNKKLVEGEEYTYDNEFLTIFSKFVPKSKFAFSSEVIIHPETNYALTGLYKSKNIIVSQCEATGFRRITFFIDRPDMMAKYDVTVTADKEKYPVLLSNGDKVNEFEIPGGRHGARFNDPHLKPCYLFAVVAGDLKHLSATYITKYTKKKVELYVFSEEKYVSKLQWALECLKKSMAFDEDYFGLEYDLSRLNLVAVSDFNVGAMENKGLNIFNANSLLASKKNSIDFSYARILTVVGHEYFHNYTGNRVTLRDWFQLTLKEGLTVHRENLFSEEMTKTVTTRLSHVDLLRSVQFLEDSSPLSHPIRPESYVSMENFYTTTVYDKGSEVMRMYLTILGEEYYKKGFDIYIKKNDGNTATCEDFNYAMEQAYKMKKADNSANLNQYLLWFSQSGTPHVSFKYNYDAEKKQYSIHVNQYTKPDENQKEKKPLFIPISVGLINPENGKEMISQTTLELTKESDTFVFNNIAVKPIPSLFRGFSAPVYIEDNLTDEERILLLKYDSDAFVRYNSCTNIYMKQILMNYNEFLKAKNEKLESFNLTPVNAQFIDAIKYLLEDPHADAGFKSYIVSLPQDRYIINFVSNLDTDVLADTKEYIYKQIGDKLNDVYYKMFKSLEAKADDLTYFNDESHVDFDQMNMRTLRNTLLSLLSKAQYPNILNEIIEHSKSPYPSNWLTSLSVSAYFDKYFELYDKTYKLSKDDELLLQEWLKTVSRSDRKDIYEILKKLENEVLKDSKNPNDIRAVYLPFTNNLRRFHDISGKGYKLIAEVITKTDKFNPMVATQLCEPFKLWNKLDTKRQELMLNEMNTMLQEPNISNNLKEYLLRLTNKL
# Test: malaria alanyl aminopeptidase activity blockers – biochemical, fluorogenic H-Leu-NHMec substrate, 1536-well (AID 1445);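 further: plate controls were DMSO full reaction for no effect and no enzyme background for full effect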
# Details: recombinant M1AAP, H-Leu-NHMec fluorogenic kinetic assay; at 30 µM, active compounds read high unless noted
row,Compound,inhibition
1,COc1cc(/C=C2/C(=N)N3C=CSC3=NC2=O)ccc1OCCCOc1cc(C)ccc1C,-5.49%
2,CCOCCCNCc1cccc(OCc2ccc(F)cc2)c1,-0.98%
3,CCOC(=O)c1c(NC(=O)CSc2nnc(-c3ccccc3)n2CC)sc(C(C)=O)c1C,5.61%
4,Cc1ccc(C)c2[nH]c(=O)c(C(c3nnnn3Cc3ccccc3)N3CCc4ccccc4C3)cc12 (stereo not drawn),7.95%
5,O=C1N(c2ccccc2)C[C@@H]2C[C@@H](c3cccs3)N3CCC[C@@]123,2.6%
6,CCOC(=O)CNNC(=O)Nc1ccc(Cl)c(Cl)c1,-5.41%
7,O=C(Nc1ccc2oc(-c3ccc(F)cc3)nc2c1)c1ccccc1F,-4.88%
8,Cc1ccc(O)c(-c2cc(C(=O)Nc3ccc(S(=O)(=O)Nc4nccc(C)n4)cc3)[nH]n2)c1,5.6%
9,COc1ccc(C(=O)NC2CCN(C(=S)NCc3ccco3)CC2)cc1,4.73%
10,Cn1c(=O)cc(SCC(=O)N2CCCC2)c2ccccc21,7.32%
11,C/C(Cn1cnc([N+](=O)[O-])n1)=N\NC(=O)c1ccccc1,15.8%
12,O=C(Cn1cnc2ccccc21)N/N=C/c1ccccc1[N+](=O)[O-],-4.86%
13,Cc1ccc(-n2c(=O)cc(N3CCc4ccccc4C3)[nH]c2=O)cc1,3.06%
14,CCN1C(=O)C2(C(C#N)=C(N)Oc3n[nH]c(-c4ccccc4)c32)c2ccccc21 (stereo not drawn),-4.58%
15,Cc1ccc(C2=NN(C(=O)CCC(=O)O)C(c3cccs3)C2)cc1 (stereo not drawn),-2.92%
16,Cc1ccc(N2C(=O)CC(Sc3nc(-c4ccccc4)c4cc(Cl)ccc4n3)C2=O)c(C)c1 (stereo not drawn),8.91%
17,COc1ccc(OC)c(CC(NC(C)=O)C(=O)NC2CCN(c3nc(OC)nc(OC)n3)CC2)c1 (stereo not drawn),4.38%
18,O=C(O)CCc1ccc(-c2ccccc2)n1NC(=O)c1ccco1,3.09%
19,O=C(NCc1ccccn1)C(=O)Nc1ccccc1,1.97%
20,CC(C)CC1=NN2C(=N)/C(=C\c3coc4ccccc4c3=O)C(=O)N=C2S1,58%
21,CCOC(=O)C1=C(C)NC2=C(C(=O)CCC2)C1c1ccc(O)c(OCC)c1 (stereo not drawn),-7%

row,Compound,inhibition
1,Cc1cccc(C(=O)Nc2sc(C)c(-c3ccccc3)c2C#N)c1,3.54%
2,COc1ccccc1C(=O)Nn1c(-c2cccs2)nc2ccccc2c1=O,10.4%
3,O=c1c2ccccc2nc(SCc2cc(F)ccc2F)n1C1CCCC1,6.96%
4,O=C1CN2C(=Nc3ccc(Cl)cc3C2c2ccccc2)CN1 (stereo not drawn),27.9% (active)
5,Nc1ccccc1SCc1ccccc1Cl,1.31%
6,CCOc1cc(NS(=O)(=O)c2ccc(OC)cc2)c(OCC)cc1NC(=O)c1ccco1,1.99%
7,O=C(C1CCCCN1S(=O)(=O)c1ccccc1[N+](=O)[O-])N1CCCC1 (stereo not drawn),-3.36%
8,CN(NS(=O)(=O)c1ccc(Cl)cc1)c1ncc(C(F)(F)F)cc1Cl,3.99%
9,N/C(=N\OC(=O)c1cnn(-c2ccccc2)c1C(F)(F)F)c1ccc(C(F)(F)F)cc1,13.2%
10,CCOC(=O)CCCCC(=O)c1[nH]c(=O)[nH]c1CSc1nc2ccccc2[nH]1,8.8%
11,CCOc1cc(/C=C2\SC(=O)N(CC(=O)Nc3ccccc3F)C2=O)cc([N+](=O)[O-])c1O,13.2%
12,Cc1nc(N)sc1C(=O)N/N=C/c1ccccc1[N+](=O)[O-],5.94%
13,CCc1cccc(C)c1NC(=O)COC(=O)c1ccc2c(c1)S(=O)(=O)c1ccccc1C2=O,1.58%
14,Cc1[nH]c2ccccc2c1/C=N/NC(=O)CNC(=O)c1cccs1,0.9%
15,CCn1c(=O)c(C(=O)NNS(=O)(=O)c2ccc(C)cc2)c(O)c2ccccc21,5.97%
16,O=S(=O)(Nc1ccc(O)c(Sc2nc3ccccc3s2)c1)c1ccc(Cl)cc1,0.11%
17,COc1cc(/C=C2\SC(=S)N(N(C)c3ccccc3)C2=O)ccc1O,3.49%
18,Cc1cccc(CN2CCN(CCCc3ccccc3)CC2)c1,-1.11%
19,COc1cccc(NC(=O)CSc2nc3n[nH]c(C)c3c(=N)n2-c2cccc(OC)c2)c1,1.29%
20,CCn1c(C)nc2cc(C(=O)NNC(=S)Nc3ccc(Cl)cc3)ccc21,-13.2%
21,CCCC(c1nnnn1CC1CCCO1)N1CCN(c2ccccc2)CC1 (stereo not drawn),7.5%

row,Compound,inhibition
1,C=CCNC(=S)/N=c1/scc(C)n1C,6.8%
2,CCn1c2ccccc2c2nnc(SCC(=O)Nc3c(C)n(C)n(-c4ccccc4)c3=O)nc21,0.94%
3,O=C(O)COc1ccccc1C(Nc1ccccn1)c1cc(Cl)c2cccnc2c1O (stereo not drawn),23.1%
4,COc1cc(/C=C(\C#N)c2nc3ccccc3[nH]2)cc(OC)c1O,20.3%
5,CSc1ncc(Cl)c(C(=O)Nc2nnc(SC)s2)n1,12.7%
6,O=c1cnnc(N/N=C/c2ccc3c(c2)OCO3)[nH]1,4.09%
7,CC/C(=C\C1CCCCC1)C(NP(=O)(c1ccccc1)c1ccccc1)c1ccccc1 (stereo not drawn),5.64%
8,CCOc1ccc(C(=O)NC(=S)Nc2cccnc2)cc1[N+](=O)[O-],6.68%
9,Cc1ccc(C(c2nnnn2CCC(C)C)N2CCN(C)CC2)cc1 (stereo not drawn),-0.91%
10,Cc1ccc(CN2C(=O)N/C(=C/c3ccc(-c4ccc(C(=O)O)cc4)o3)C2=O)cc1,6.65%
11,Cc1cccc(CSc2ncccc2C(=O)O)c1,2.89%
12,COc1ccc(C(=O)NNC(=O)CSc2nnc(C)n2C)cc1,1%
13,Cc1cc(C)cc(OCC(=O)N(Cc2cccs2)C2CCS(=O)(=O)C2)c1 (stereo not drawn),2.35%
14,O=c1cc(-c2ccccc2Cl)oc2c(NS(=O)(=O)c3ccccc3C(F)(F)F)ccc(O)c12,10.4%
15,COc1ccc(C2c3[nH]c4ccccc4c3CCN2C(=O)c2ccc(=O)n(C)n2)c(F)c1 (stereo not drawn),-6.53%
16,Cc1cc2ccccc2nc1SCC(=O)N1CCCC1,11.8%
17,CCOC(=O)c1[nH]c2c(c1C)C(=O)CC(c1ccco1)C2 (stereo not drawn),15.3%
18,CC(=O)CC(c1ccc([N+](=O)[O-])cc1)c1c(O)c2ccccc2oc1=O (stereo not drawn),0.61%
19,O=C(c1ccco1)N1CCN(C(c2ccccc2Cl)c2nnnn2Cc2ccco2)CC1 (stereo not drawn),2.33%
20,O=C(CN1C(=O)/C(=C/c2ccccc2)SC1=S)NNC(=O)c1ccccc1O,6.33%
21,CCCCc1nc(NCc2ccccc2)c(C#N)c2c1COC(C)(C)C2,-3.84%
